For 65 compounds, Potency results are on record in PubChem BioAssay AID686978 (National Center for Advancing Translational Sciences (NCATS), 2013).

Molecules are shown by their SMILES. Out of some 420,000 compounds screened, about 64,000 (15%) were called active. About 27% were inconclusive and are not listed. Calls follow the shape of the dose curve; as a rule, active = well fitted inhibition curve with a large enough effect; inconclusive = small, poorly fitted or top-dose-only effect; inactive = flat fitted curve, though single readings scatter. The list is a sample of the results. Entries that show only a call come without a potency.
Potency is read from the fitted curve at half-maximal effect.

The test can be described thus: qHTS for Inhibitors of human tyrosyl-DNA phosphodiesterase 1 (TDP1): qHTS in cells in absence of CPT. Also: nearly all actives have a fitted effect of over 55% in size. The following applies: DT40 Tdp1-/- hTDP1 cells, no CPT, ATP luminescence, 48 h; activity change, negative = growth inhibition: at 46.2 µM (top of the series). A digest of the protocol:
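A cellular qHTS used chicken DT40 cells lacking endogenous Tdp1 but carrying stably transfected human TDP1. Compounds were applied without camptothecin, and cell growth kinetics were judged by ATP-dependent luminescence after ≥48 hr.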
(In general: In qHTS, concentration-response curves come from the screen itself.)
In the case of `COC(=O)c1cc(Oc2ccc(S(=O)(=O)N3CCOCC3)cc2[N+](=O)[O-])cc(C(=O)OC)c1`, the Potency result is “inactive”.

For `O=C(CSc1n[nH]c(=O)n1-c1ccccc1)Nc1ccccc1C(F)(F)F`, the Potency result is “inactive”. The entry for `Cc1nc(N2CCCC2C(=O)O)c2oc3ccccc3c2n1` (stereo not given) is “inactive”. The same measure for `Cc1cccc(NC(=O)C2CCN(C(=O)NC3CCCCC3)CC2)c1`: “inactive”; for `Cc1n[nH]c(C)c1S(=O)(=O)N1CCCC(C(=O)Nc2ccc(Br)cc2)C1` (stereo not given): 16.4 µM (active); for `COc1cccc(CNS(=O)(=O)c2cc3c(cc2C)n(C)c(=O)c(=O)n3C)c1`: “inactive”.

On to `CCOc1ccccc1NC(=O)CSc1ncc(S(=O)(=O)c2ccc(C(C)(C)C)cc2)c(=O)[nH]1`, for which the Potency result is “inactive”. Turning to `Cc1ccc(C)c(S(=O)(=O)N2CCN(C(=O)Nc3ccccc3)CC2)c1`, the Potency result was “inactive”. The same measure for `CC(Oc1cccc(Cl)c1)C(=O)NC1CC(C)(C)NC(C)(C)C1` (stereo not given): “inactive”.

Turning to `CCN(CC)N=Nc1cccc(NC(C)=O)c1`, the Potency is 3.26 µM (active). `CCCSc1nc2c(c(=O)[nH]c(=O)n2C)n1CCc1ccccc1`: the Potency entry is “inactive”.

As for `COc1ccccc1CNc1ncnc2ccc(-c3c(C)noc3C)cc12`, the Potency is 11.6 µM (active). The entry for `CCN(CC)C(=O)CSc1nnc(C2CCCCC2)o1` is “inactive”; for `CC(=O)NC(CC(=O)O)c1ccc(F)cc1` (stereo not given) it is “inactive”. The entry for `CCOC(=O)C1=C(C)NC(=O)N(C(C)=O)C1c1ccc(Cl)cc1` (stereo not given) is “inactive”. The same measure for `O=C(Nc1sc2c(c1-c1nc3ccccc3[nH]1)CCCC2)C1CC1`: “inactive”; for `CCCCC[C@H]1CN(C2CCCCC2)C(=O)[C@@H]1CC(=O)NCc1ccc(OC)cc1`: 10 µM (active); for `O=C(NCC1Cc2cc(F)cc(-c3cnccn3)c2O1)C1COc2ccccc2O1` (stereo not given): “inactive”.

In the case of `CC(=O)N(C)c1ccc(NC(=O)Nc2cccc3ccccc23)cc1`, the Potency result is “inactive”. The entry for `COc1ccc(CNC(=O)C2CCN(C(=O)c3ccco3)CC2)cc1` is “inactive”; for `C=CCNC(=S)NNC(=O)c1ccc(Br)o1` it is “inactive”. `O=C(CSC1=Nc2ccccc2C2=NC(CC(=O)NCc3ccco3)C(=O)N12)NCc1ccco1` (stereo not given): the Potency result is “inactive”. The same measure for `CN1CCN(c2ncc3c(n2)CC(c2ccccc2F)CC3=O)CC1` (stereo not given): 18.4 µM (active); for `Cc1ccc(NC(=S)NC2CCCC2)cc1`: “inactive”.

For the compound `CC[C@]1(O)CC2CN(CCc3c([nH]c4ccccc34)[C@@](C(=O)OC)(c3cc4c(cc3OC)N(C=O)[C@H]3[C@@](O)(C(=O)OC)[C@H](OC(C)=O)[C@]5(CC)C=CCN6CC[C@]43[C@@H]65)C2)C1` (stereo not given in full), the Potency result is “inactive”. The same measure for `Cc1csc(NC(=O)CSc2nc(=O)cc(N)n2-c2ccc(F)cc2)n1`: “inactive”. The same measure for `COc1ccc(Nc2cc(Sc3ccc(OC)cc3)ncn2)cc1`: 16.4 µM (active). The entry for `COc1ccc(CCNC(=O)CSc2nnc(-c3cccc(F)c3)o2)cc1OC` is “inactive”; for `C/C(CC(=O)Nc1cccc(C(F)(F)F)c1)=N\NC(=O)C(=O)NCC(C)C` it is “inactive”; for `COC(=O)c1cccc(N(CC(=O)NCC2CCCO2)C(=O)CCC(=O)Nc2cc(C)on2)c1` (stereo not given) it is “inactive”. Regarding `Cc1cccc(CSc2ccc(-c3cccs3)nn2)c1`, the Potency result was “inactive”. The same measure for `CCCCc1nc(NCCN)c(C#N)c2c1CSC(C)(C)C2`: 20.6 µM (active); for `CC1C(=O)C(C)C(c2ccc(O)cc2)NC1c1ccc(O)cc1` (stereo not given): “inactive”; for `OCCCNc1nccc(-c2cc(Nc3cccc(Cl)c3)ncn2)n1`: 0.731 µM (active). The entry for `O=C(CCN1C(=O)/C(=C/c2cccs2)SC1=S)NNC(=O)c1cccc(O)c1` is “inactive”; for `O=C(CN1C(=O)CCS(=O)(=O)c2ccccc21)NCc1ccc(F)cc1` it is “inactive”; for `O=C(C=CC(=O)Nc1ccc(F)cc1F)Nc1ccc(F)cc1F` it is “inactive”. With `Nn1c(SCC(=O)Nc2nccs2)nncc1=O`, the Potency result was “inactive”. For the compound `O=C(Nc1cccc(Cl)c1)Nc1nnc(-c2ccccc2)o1`, the Potency is 16.4 µM (active).

`O=C(C1CCN(CC2CCCCC2)CC1)N1CCCC1`: the Potency result is “inactive”. The same measure for `Cc1cccc(OCCSc2nc3ccccc3n2CC(=O)N2CCCCC2)c1C`: 23.1 µM (active). With `Cc1ccc(NC(=O)CNCc2ccccn2)cc1S(=O)(=O)N(C)C`, the Potency result was “inactive”. The entry for `CCSc1ncc(Cl)c(C(=O)Nc2cc(C)ccc2C)n1` is “inactive”. The same measure for `Oc1cccc(CCc2ccccn2)c1`: “inactive”.

`COc1ccc(CCNC(=O)C(=O)NCc2ccccc2C)cc1OC`: the Potency result was “inactive”. The same measure for `C[C@@H]1NS(=O)(=O)c2cc(Cl)ccc2O[C@@H]1c1ccccc1`: “inactive”; for `Cc1ccccc1OCC(=O)NCC(=O)OCC(=O)c1ccc2ccccc2c1`: “inactive”.

On to `COc1cc(OC)c2c(c1Cl)OC1(C2=O)C(O)=CC(=O)CC1C` (stereo not given), for which the Potency result is “inactive”. The entry for `c1ccc(CSCCc2ccncc2)cc1` is “inactive”; for `Cc1ccc(C)c(S(=O)(=O)N2CCN(c3ncnc4sccc34)CC2)c1` it is 3.66 µM (active). The entry for `CCOC(=O)CSc1nnc(-c2ccncc2)o1` is “inactive”. On to `CN(C)c1cc(N)c2ccccc2n1` (tested in a mixture with another compound), for which the Potency result is “inactive”.

With `Cc1cc(NC(=O)OC(C)C)ccc1-c1ccc(NC(=O)OC(C)C)cc1C`, the Potency result is “inactive”. The same measure for `CCNC(=O)C1(C)CCN(Cc2ccc(C(=O)OCC)o2)C1` (stereo not given): “inactive”; for `CCO[C@@H]1OC(C(=O)N2CCOCC2)=C[C@H](C)[C@H]1CCCO`: “inactive”. The same measure for `COc1ccc(-c2cn3cccnc3n2)cc1`: “inactive”; for `CCOC(=O)/C(C#N)=C/c1ccc(N2CCN(Cc3ccccc3)CC2)cc1`: 20.6 µM (active).

On to `Fc1cc(F)c2nc(N3CCOCC3)sc2c1`, for which the Potency result was “inactive”.

`N#CC1=C(N)OC2=C(C(=O)CCC2)C1C1CC=CCC1` (stereo not given): the Potency result was “inactive”. For `O=C(CCC(=O)N1CCCC1)Nc1ccc([N+](=O)[O-])cc1`, the Potency entry was “inactive”.

As for `COc1cc(OC)cc(C(=O)NNC(=O)CCOc2ccccc2OC)c1`, the Potency entry was “inactive”.

In the case of `COCCCNC(=O)c1c(NC(=O)c2cc(=O)c3cc(C)c(C)cc3o2)sc2c1CCCC2`, the Potency result was “inactive”. The figure for `CCN1CCN(c2ncnc3c2cnn3-c2ccc(C)c(C)c2)CC1` is 18.4 µM (active); for `C#CCOCCOCCOCCNc1nc(N2CCN(C(=O)Cn3cc(CCCCN)nn3)CC2)nc(N2CCN(C(=O)[C@H](CCCCN)n3cc(CCC(=O)O)nn3)CC2)n1` it is “inactive”; for `O=C1CC(c2c(F)cccc2Cl)C(n2cncn2)C(O)=C1C1NCCc2ccccc21` (stereo not given) it is “inactive”.
